# SMN2 splice enh – enhancers of SMN2 splice variant expression; HEK293 SMN2-luciferase splicing reporter, luminescence, 30-36 h; 2.8% of 210,000 active; Potency, µM (top dose mostly 46.1 µM), actives largely listed as activators; also: nearly all actives have a fitted effect of over 55% in size
#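 qHTS luciferase splicing reporter: luminescence rises when SMN2 exon 7 is included in transfected HEK293 cells. Compound exposure lasted 30-36 h at 37C, with 4.5 mM final sodium butyrate as control, followed by a ONE-Glo read.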
# KinaseGlo FLuc – blocks Kinase-Glo luciferase, a counter-screen artifact. AID 1379. 0.28% of 200,000 active. Potency, µM (top dose mostly 38.3 µM), usual class: inhibitors. Kinase-Glo luciferase, ATP luminescence, 8 min. Q27757; also: nearly all actives have a fitted effect of over 60% in size
#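 Substrate mix (final 50 mM imidazole pH 7.2, 50 mM KCl, 7 mM MgCl2, 10 uM ATP, 0.01% Tween 20, 0.05% BSA) plus pin-tool compound, then Kinase-Glo detection mix; 8 min ambient, luminescence read.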
# NPC1 promoter act – activators of NPC1 promoter; Potency, µM (series often up to 9.22 µM), most hits filed as activators; AID 485313; 2.4% of 320,000 active; Huh7 NPC1 promoter luciferase reporter, 24 h; also: nearly all actives have a fitted effect of over 60% in size
#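 Stable NPC1-promoter luciferase Huh7 line; cpd (DMSO) 24 h, 37 °C, 5% CO2; Amplite luciferase reagent 10 min RT; luminescence readout. qHTS format.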
# Rab9 prom act – Rab9 promoter activation; Huh7 Rab9 promoter-luciferase reporter, luminescence, 24 h; 2.8% of 320,000 active; Potency, µM (highest dose often 9.22 µM), hits mostly activators; also: nearly all actives have a fitted effect of over 60% in size
#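 Luminescence from Amplite-detected luciferase (10 minutes, ambient) reports Rab9 promoter activation. Before that, stable Rab9-luciferase Huh7 cells (1500/well, reduced-serum OP-MEM I plus 10% FBS) were exposed to compound for 24 hours at 37C.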
# FLuc modulator – inhibits or activates purified firefly luciferase, miR-21 counter-screen. purified FLuc, Km substrates, luminescence inhibition. 6.9% of 360,000 active. Potency, µM (series often up to 57.5 µM), most hits filed as inhibitors. P08659; also: nearly all actives have a fitted effect of over 55% in size
# Target sequence (P08659 whole entry, looked up): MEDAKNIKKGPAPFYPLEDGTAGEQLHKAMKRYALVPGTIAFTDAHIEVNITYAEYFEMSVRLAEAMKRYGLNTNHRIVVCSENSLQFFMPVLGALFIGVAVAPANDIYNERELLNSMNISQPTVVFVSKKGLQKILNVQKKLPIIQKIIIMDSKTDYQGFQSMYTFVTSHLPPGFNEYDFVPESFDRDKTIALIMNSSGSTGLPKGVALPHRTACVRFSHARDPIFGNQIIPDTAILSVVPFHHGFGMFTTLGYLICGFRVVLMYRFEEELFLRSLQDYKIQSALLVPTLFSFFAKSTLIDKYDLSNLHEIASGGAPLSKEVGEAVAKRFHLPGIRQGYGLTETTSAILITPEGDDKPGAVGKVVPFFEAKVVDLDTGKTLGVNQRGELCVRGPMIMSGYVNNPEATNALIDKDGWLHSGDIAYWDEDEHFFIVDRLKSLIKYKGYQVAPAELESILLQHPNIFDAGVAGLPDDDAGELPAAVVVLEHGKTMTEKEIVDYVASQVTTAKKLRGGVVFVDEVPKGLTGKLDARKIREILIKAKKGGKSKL
#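 Purified P. pyralis luciferase (10nM final) with 10uM D-luciferin and 10uM ATP (Km levels) in 50mM Tris acetate pH 7.5, 10mM Mg acetate, 0.01% Tween-20, 0.05% BSA; qHTS 6-point titration, ~60 µM downward; luminescence read.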
# ELG1 genotoxic – genotoxicity induction in ELG1-luciferase HEK293T cells; HEK293T ELG1-luciferase reporter, luminescence, 16 h; Potency, µM (doses to about 46 µM), most hits filed as activators; 1.3% of 330,000 active; also: nearly all actives have a fitted effect of over 60% in size
#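 DMSO vehicle served as control against compound-treated ELG1-luciferase HEK293T cells; exposure lasted 16 hr at 37 °C and 5% CO2, followed by ONE-Glo luminescence detection after 30 min.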
# Numbers stand for hits; – = inactive; ? = inconclusive; · = no result given; [ ] = dose if it differs, or a comment. The list is not random: actives were taken first. Their share in the collection is about 7.3%. Calls follow the shape of the dose curve; as a rule, active = well fitted curve in the direction sought with a large enough effect; inconclusive = small, poorly fitted or top-dose-only effect, or another doubt; inactive = no such curve, though single readings can be large; an effect the other way counts as inactive or inconclusive.
SMILES,SMN2 splice enh,KinaseGlo FLuc,NPC1 promoter act,Rab9 prom act,FLuc modulator,ELG1 genotoxic
Cc1nn(-c2ccccc2)c(C)c1/C=N/NC(=O)c1ccccc1O,·,·,–,–,1.9µM,–
COc1ccc(C(=O)Nc2nc(N)n(-c3ccccc3)n2)cc1,–,–,–,–,17µM,–
Cc1cc(OCC(=O)Nc2nc3c(s2)CCCC3)cc(C)c1Cl,·,·,·,·,–,·
Cc1ccc2[nH]c3c(NCc4ccco4)ncnc3c2c1,–,–,–,–,13µM,–
O=C(/C=C/c1ccccc1[N+](=O)[O-])Nc1cccnc1,14µM,–,?,2.8µM,15µM,–
Cc1ccc(-c2n[nH]c(=S)n2/N=C/c2c(C)[nH]n(-c3ccccc3)c2=O)cc1,–,–,–,–,12µM,–
COc1cccc(NC(=O)Cn2c(=O)n(CCCCC(=O)NCCc3ccccc3)c(=O)c3ccccc32)c1,–,·,·,·,–,·
CC(O)COC(C)(C)C (centres undefined),–,·,·,·,·,·
O=C(CNS(=O)(=O)c1cccc(Cl)c1)Nc1ccc(-c2nc3ccccc3s2)cc1,4.47µM,–,?,1.58µM,15.1µM,8.2µM
COc1cc(/C=C/c2ccccc2)oc(=O)c1,8.9µM,·,·,·,·,·
C/C(=N\NC(=O)c1c(Cl)cnn1C)c1cccc(NC(=O)c2ccc(C)cc2)c1,·,·,?,?,2.4µM,–
C=CCc1ccc(OC(=O)c2ccccc2)c(OC)c1,–,–,–,–,6.7µM,–
Cc1cc(C(=O)COC(=O)c2ccc(F)cc2F)c(C)n1C1CC1,·,·,2.5µM,2.8µM,0.38µM,?
Cc1ccc(S(=O)(=O)Nc2ccc(N=Nc3ccc(O)cc3)cc2)cc1,–,–,–,–,–,–
CCOCC(=O)O,–,·,·,·,·,·
O=c1oc2ccccc2c2c1C1O[C@](c3ccsc3)(Cc3ccccc31)O2,·,·,–[1.84 µM],–[1.84 µM],–[11.5 µM],·
COc1ccc(C(=O)N2CCC3(CC2)CN(Cc2ccc(C#N)cc2)C3)cc1,–,–,·,·,·,·
Cc1cc(C)cc(NC(=O)c2sc3nc[nH]c(=O)c3c2C)c1,·,·,·,·,–,·
CCCC(C)NNC(=O)c1cc2ccccc2[nH]1 (centres undefined),–,–,–,–,–,–
Nc1nc(CSC(=S)N2CCOCC2)nc(Nc2ccccc2)n1,11µM,–,?,3.5µM,13µM,21µM
NC(=O)C1=CN(C2OC(COP(=O)(O)OP(=O)(O)OC[C@H]3O[C@@H](n4cnc5c(N)ncnc54)[C@H](OP(=O)(O)O)[C@@H]3O)C(O)C2O)C=CC1 (some centres undefined),·,·,–,–,·,·
CCN1C(=O)c2cccc3c(NC(=O)c4ccc(OC)c(OC)c4)ccc1c23,·,–,–,–,–,14.6µM
CCOC(=O)c1scc(-c2ccc(C)cc2)c1S(=O)(=O)Nc1cc(Cl)ccc1OC,·,·,·,·,–,·
CC(C)Sc1nnc(Nc2ccccc2)s1,–,–,4µM,2µM,15µM,?
CNC(=O)c1ccccc1NC(=O)c1cccc(S(=O)(=O)N2CCCCC2)c1,·,·,–,–,–,–
SMILES,SMN2 splice enh,KinaseGlo FLuc,NPC1 promoter act,Rab9 prom act,FLuc modulator,ELG1 genotoxic
Cc1cccc(OCc2ccc(-c3nc(C#N)c(NCc4cccnc4)o3)o2)c1,·,·,·,·,–,·
CC(=O)Nc1nc(=O)c2ccccc2s1,–,–,–,–,–,–
CCN(C(=O)c1cccs1)c1nnc(-c2ccncc2)s1,–,–,–,?,13.5µM,?
CSc1cccc2sc(NC(=O)C3=COCCO3)nc12,·,·,–,–,–,–
COC(=O)c1sc2cccc(F)c2c1S(=O)(=O)N1CCN(c2ccccc2OC)CC1,·,·,·,·,–,·
Cc1cc2nc3c(=O)n(C)c(=O)n(C)c3nc2cc1N=CN(C)C,–,·,·,·,–,·
O=C(Nc1ccsc1C(=O)O)c1cccc(C(F)(F)F)c1,·,·,3.2µM,?,9.5µM,16µM
CCOc1ccc(-n2nc3cc(C)c(N)cc3n2)cc1,·,·,0.45µM,0.45µM,0.34µM,?
CN(C)c1cc2c(cc1NC(=O)c1ccc(F)cc1)n(C)c(=O)n2C,–,·,·,·,–,·
Nc1ncnc2c1ncn2C1OC(COP(=O)(O)O)C(O)C1O (centres undefined),?,2µM,–,–,–,–
Cn1c(=NC(=O)COc2ccccc2)sc2ccccc21,13µM,–,3.5µM,2µM,13µM,–
COC(=O)c1ccc(NC(=O)CSCc2ccc(C)cc2)cc1,–,–,–,–,–,–
CNC(=O)c1cc2c(s1)-c1ccccc1CC2,7.9µM,–,?,?,19µM,?
Cc1ccc(-c2csc(NC(=S)NC(=O)c3cc4ccccc4o3)n2)cc1,?,–,–,–,–,–
O=S(=O)(O)c1cc(O)c2c(O)c(N=Nc3cccc4ccccc34)c(S(=O)(=O)O)cc2c1,–[9.22 µM],–[7.66 µM],·,·,·,·
COc1ccc(-c2noc(COc3cc(C)c(Br)c(C)c3)n2)cc1OC,–,·,·,·,–,·
Cc1oc2ccc(OCC(N)=O)cc2c1C(=O)OC(C)C,–,–,–,–,–,–
Cc1sc2ncn(/N=C/c3ccco3)c(=O)c2c1C,·,·,–,?,10.7µM,?
O=C(N1CCCCC1)C1(c2ccccc2)CCOCC1,–,–,–,–,–,–
CC(=O)c1c(C)[nH]c(C(=O)Nc2nc(-c3ccccc3)c(C)s2)c1C,·,·,?,?,3.01µM,–
COc1ccc(Cl)cc1NC(=O)Cn1cnc2c1c(=O)n(C)c(=O)n2C,·,·,·,·,–,·
CCOc1ccccc1N(C)C(=O)Cn1nc(Cc2ccncc2)c2ccccc2c1=O,–,·,·,·,–,·
COC(=O)N1C2CC(=O)O[C@@H]3c4cc5c(cc4[C@]1(C)[C@@]3(Br)c1ccccc12)OCO5,–[9.22 µM],–[7.66 µM],·,·,·,·
CC(=O)Oc1ccc2cc(-c3ccccc3)c(=O)oc2c1,·,·,3.98µM,?,2.39µM,?
CC(C)Oc1ccc(CNC(=O)CN2C(=O)CCn3nc(-c4cn(C)c5ccccc45)cc32)cc1,·,·,·,·,–,·
SMILES,SMN2 splice enh,KinaseGlo FLuc,NPC1 promoter act,Rab9 prom act,FLuc modulator,ELG1 genotoxic
Cc1ccc(C)c(N2CCN(C(=O)CCC(=O)Nc3ccc4nc(N5CCCCC5)cc(C)c4c3)CC2)c1,–,·,·,·,?,·
COc1ccc(-c2nc(N=Nc3ccc(O)cc3)n[nH]2)cc1,–,–,–,–,9.5µM,–
COc1cccc(NC(=O)CSc2nc3c(oc4ccccc43)c(=O)[nH]2)c1,–,–,–,–,3.8µM,–
COc1cc2c(cc1OC)C(c1c[nH]c3ccccc13)NCC2 (centres undefined),–,–,·,·,·,·
N#Cc1c(NC(=O)c2ccc(Cn3cc(Br)cn3)o2)sc2c1CCCCC2,?,–,–,–,11µM,–
CC(/C=N/NC(=O)c1cnccn1)=C\c1ccco1,·,·,?,?,12µM,?
COc1ccc(NC(=O)c2cnc3sc(N4CCOCC4)nn3c2=O)c(OC)c1,·,·,·,·,–,·
Cc1ccc(C(=O)O/N=C(\N)c2ccccn2)c(Cl)c1,·,·,?,0.708µM,0.019µM,?
CCCCn1c(/N=C/c2c[nH]c3ccccc23)nc2ccccc21,–,–,–,–,9.5µM,–
O=C1CC(c2cc(F)cc(F)c2)c2cc3c(cc2N1)OCO3 (centres undefined),–,·,·,·,–,·

# Compound activity: PubChem BioAssay, National Center for Advancing Translational Sciences (NCATS)
